Results as given in PubChem BioAssay (NCI).
This is part of a sample that, as a whole, favours compounds with a hit. Of some 83,000 tested, about 20% had one in any assay.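 Single-concentration screen, 48 h exposure, 96-well plates. Endpoint: percent growth. Below 10 = active.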 Values without a mark were called inactive. Active and inactive are the calls of the source.

Columns and labels:
Test in all cases: NCI-60 one-dose screen, 48 h (100 = growth as untreated, 0 = no growth, -100 = all killed)
Details in all cases: 10 µM unless noted
NCI-H23 lung = test system: NCI-H23 lung
NCI-H226 lung = test system: NCI-H226 lung
NCI-H322M lung = test system: NCI-H322M lung
HOP-62 NSCLC = test system: HOP-62 NSCLC
NCI-H460 lung = test system: NCI-H460 lung
HOP-92 NSCLC = test system: HOP-92 NSCLC
NCI-H522 lung = test system: NCI-H522 lung
A549/ATCC NSCLC = test system: A549/ATCC NSCLC
786-0 renal = test system: 786-0 renal
COLO 205 colon = test system: COLO 205 colon

Row | Structure (SMILES) | growth (NCI-H23 lung) | growth (NCI-H226 lung) [%] | growth (NCI-H322M lung) [%] | growth (HOP-62 NSCLC) | growth (NCI-H460 lung) | growth (HOP-92 NSCLC) | growth (NCI-H522 lung) | growth (A549/ATCC NSCLC) | growth (786-0 renal) | growth (COLO 205 colon)
1 | CCCCCCCCCCCCCCCCCCOc1ccc(CC(=O)OCC[N+]2(C)CCCC2)cc1 | 93.2% | 92.6 | 102 | 101% | 99.7% | 110% | 96.8% | 97.2% | 96.2% | 107%
2 | CN(C)c1ccc(/C=C/C(=O)c2cccc(Nc3nc(Nc4ccccc4)nc(Nc4ccccc4)n3)c2)cc1 | 82.7% | 94 | 93.5 | 86.5% | 98.4% | 46.9% | 87.3% | 85.6% | 88.2% | 81.5%
3 | Cc1ccc(S(=O)(=O)NCC[C@@H]2C[C@H]2c2cc3ccccc3s2)cc1 | 93.2% | 87.8 | 101 | 108% | 104% | 101% | 85.3% | 98.5% | 100% | 120%
4 | CC/C=C\CCC/C=C1/C(=O)C=C[C@@H]1C/C=C\CCCC(=O)O | 80.4% | 90.3 | 107 | 100% | 83.7% | 75.3% | 29.9% | 79.9% | 85.2% | 85.8%
5 | Cc1ccc(C(=O)COc2cccc(/C=C3\Oc4ccccc4C3=O)c2)cc1 | 90.5% | 80.9 | 101 | 97.1% | 119% | 89.8% | 78.2% | 96.9% | 97.6% | 115%
6 | COc1ccc2c(c1)CCCN2c1c2ccccc2nc2ccccc12 | 15.8% | 12.6 | 45.9 | 33.2% | 6.18% (active) | 12.4% | -0.944% (active) | 18.5% | 28.9% | -16.8% (active)
7 | O=C(c1ccccc1)c1c(/C=C/c2ccccc2)nc2ccccc2c1/C=C/c1ccc(Br)cc1 | 94.5% | 95.1 | 96.7 | 101% | 106% | 98.3% | 88.2% | 98.1% | 99.7% | 114%
8 | COc1cc(/C=N/n2c(CN3CCOCC3)nc3ccccc3c2=O)cc(OC)c1OC | 98.9% | 115 | 90 | 96.4% | 109% | 106% | 97.9% | 92.3% | 100% | 106%
9 | Cc1nn(-c2ccccc2)c(Oc2ccc(Cl)cc2)c1/C=N\N=c1/sc2ccccc2n1C | 88.9% | 84.3 | 83.8 | 86.7% | 85% | 71.9% | 68% | 86.1% | 96.3% | 93%
10 | CCN1CCN(c2nc(C)cc(NCc3cc(Nc4ccnc5cc(Cl)ccc45)ccc3F)n2)CC1 | 46.5% | 69.1 | 50.5 | 12% | -12.6% (active) | 36% | -14.8% (active) | 28% | -51.2% (active) | -56.4% (active)
11 | COc1cc(-c2n/c(=C\c3c(O)[nH]c4ccc(Cl)cc34)cc3c2=Nc2ccccc2-3)cc(OC)c1OC | -2.92% (active) | 62.6 | 68 | -8.81% (active) | -38% (active) | -25.4% (active) | -0.596% (active) | -39.4% (active) | -37.1% (active) | 8.86% (active)
12 | O=C1NC(=Nc2ccc(Cl)cc2)S/C1=C\c1cn(-c2ccccc2)nc1-c1ccccc1 | 93.4% | 93.4 | 89.5 | 99.6% | 44.6% | -0.936% (active) | 75.4% | 34.9% | 85.5% | 96.7%
13 | N#Cc1c(-c2cccc(Cl)c2)cc(-c2cccc(F)c2)[nH]c1=O | 96.3% | 95.1 | 90.8 | 93.4% | 95.9% | 55.3% | 85% | 84.5% | 90.3% | 109%
14 | COc1cc(-c2nn(-c3ccccc3)cc2-c2ccnc(NCCNS(=O)(=O)c3ccc(Cl)cc3)n2)ccc1Cl | 47.4% | 30.8 | 68.8 | 48% | 19% | 48.8% | 42.2% | 13.3% | 28.9% | 17.2%
15 | COc1cc(N=Nc2ccc(N)cc2)c(OC)cc1N=Nc1ccccc1.[Cl][Zn][Cl] | 89% | 104 | 78.2 | 86.5% | 109% | 71.5% | 108% | 110% | 110% | 102%
16 | NC[C@H](O)c1ccc(O)c(O)c1 | 98.8% | 109 | 110 | 105% | 103% | 65.8% | 102% | 109% | 108% | 109%
17 | O=C(O)CN1C(=O)CCC1=O | 104% | 101 | 123 | 97.1% | 115% | 97.2% | 103% | 98.4% | 105% | 118%
18 | COc1cccc(C(=O)NCCCNc2cc(-c3cn(-c4ccccc4)nc3-c3cccc(OC)c3)ccn2)c1 | 45.4% | 54.6 | 99.6 | 66% | 48.8% | 45.3% | 46.1% | 29.9% | 36.6% | 40%
19 | O=C(COc1ccc(/C=C2\Oc3ccccc3C2=O)cc1)Nc1nc2c(s1)CCCC2 | 45.1% | 84.3 | 115 | 44.2% | 99.5% | -90.1% (active) | -74.9% (active) | 73.2% | 20% | 102%
20 | Nc1ccc2c(c1)c(N)nn2C(=O)Nc1ccc(Cc2ccccc2)cc1 | 82.1% | 72.5 | 81.2 | 82.7% | 44.5% | 98.2% | 88.3% | 52.3% | 84.3% | 107%
21 | O=C(Nc1cccc2c(O)c(N=Nc3ccc(S(=O)(=O)Nc4nccs4)cc3)cc(N=Nc3ccc(S(=O)(=O)Nc4nccs4)cc3)c12)C(Cl)Cl | 103% | 98.8 | 89.7 | 96.8% | 73.4% | 24.7% | -42.5% (active) | 92.2% | 103% | 99%
22 | N#CC1=C(c2ccc(Br)cc2)NC(SCC(=O)c2ccc(Br)cc2)NC1=O (stereo not given) | 105% | 97 | 104 | 98.6% | 107% | 102% | 99.5% | 93.8% | 92.6% | 116%
23 | COc1cccc(-c2nn(-c3ccccc3)cc2-c2ccnc(NCCNC(=O)c3ccccc3)c2)c1 | 61.4% | 70.4 | 109 | 60.7% | 63.7% | 52.8% | 56.7% | 41.8% | 54.4% | 62.6%
24 | O=C(CSc1nnc(-c2ccc(NC(=O)c3cccnc3)cc2)o1)N[C@@H](Cc1ccc(O)cc1)C(=O)O | 108% | 102 | 99.8 | 98% | 111% | 96.3% | 91% | 104% | 99.6% | 101%
